Source: PubChem BioAssay (National Center for Advancing Translational Sciences (NCATS))
Rows were chosen to be rich in hits. Some 10% of all compounds tested hit in one or more screens of this group.
HEK293 tox = cytotoxic compounds in HEK 293 cells; HEK 293 viability, ATP luminescence (CellTiter-Glo), 48-72 h; Potency, µM (titrated, usually from 115 µM), without a hit: at the highest dose activity change, negative = cytotoxicity, actives largely listed as inhibitors; 6.6% of 94,000 active; AID 1345083; also: % is scaled to controls: 0 for no effect and ±100 for the full control effect; nearly all actives have a fitted effect of over 60% in size
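Luminescence from cellular ATP, measured with CellTiter-Glo, indicates HEK 293 viability. Cells plated at 250 cells/well are treated with compound for 48 or 72 hr at 37 degree Celsius before reagent addition.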
GPT2 inh = blocks human glutamate pyruvate transaminase 2; Q8TD30; Recombinant GPT2, coupled pyruvate oxidase/HRP Amplex Red fluorescence; Potency, µM (doses to about 57.7 µM), without a hit: top-dose activity change, negative = inhibition, hits mostly inhibitors; 0.25% of 100,000 active; also: % is scaled to controls: 0 for no effect and ±100 for the full control effect; nearly all actives have a fitted effect of over 60% in size
Target sequence (Q8TD30 whole entry, looked up): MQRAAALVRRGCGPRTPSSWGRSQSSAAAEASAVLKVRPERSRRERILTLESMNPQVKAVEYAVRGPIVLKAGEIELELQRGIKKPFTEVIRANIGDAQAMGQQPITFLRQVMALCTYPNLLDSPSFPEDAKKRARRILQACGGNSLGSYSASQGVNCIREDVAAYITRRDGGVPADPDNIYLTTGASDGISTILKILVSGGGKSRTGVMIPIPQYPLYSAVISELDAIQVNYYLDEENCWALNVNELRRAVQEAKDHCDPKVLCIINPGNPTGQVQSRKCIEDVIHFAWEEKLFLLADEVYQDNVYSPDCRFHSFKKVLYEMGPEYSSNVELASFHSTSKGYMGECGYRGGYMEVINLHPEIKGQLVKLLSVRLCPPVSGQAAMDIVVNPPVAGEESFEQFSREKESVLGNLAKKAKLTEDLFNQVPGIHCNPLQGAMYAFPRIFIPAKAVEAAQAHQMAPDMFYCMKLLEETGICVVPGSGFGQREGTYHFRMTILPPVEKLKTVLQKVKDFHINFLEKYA
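Recombinant GPT2 (10ng/uL) with 250uM a-KG and 2mM L-alanine, 30 min at room temperature, in HEPES pH 7.5 buffer. Pyruvate detected by pyruvate oxidase/HRP/Amplex Red fluorescence after 30 min in the dark; AOA (50uM) as positive control.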
FLuc inh-1 = Photinus pyralis luciferase inhibition. purified P. pyralis luciferase, luminescence, biochemical. Potency, µM (top dose mostly 115 µM), actives largely listed as inhibitors. AID 1347043. 2.5% of 76,000 active; also: % is scaled to controls: 0 for no effect and ±100 for the full control effect; nearly all actives have a fitted effect of over 65% in size
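Biochemical qHTS: compound (6-point titration) added to 10uM D-luciferin plus 10uM ATP in Tris acetate pH 7.5 buffer with Mg, Tween-20 and BSA, then purified enzyme at 10nM; light output imaged.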
3T3 cytotox = kills NIH 3T3 cells. NIH 3T3 viability, CellTiter-Glo ATP luminescence, 48-72 h. Potency, µM (series often up to 96.7 µM), for the others: at the highest dose activity change, negative = cytotoxicity, most hits filed as inhibitors. 4.3% of 94,000 active; also: % is scaled to controls: 0 for no effect and ±100 for the full control effect; nearly all actives have a fitted effect of over 55% in size
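First NIH 3T3 cells are plated at 400 cells/well; next compound is pinned in; then plates incubate 48 or 72 hr at 37 °C; finally CellTiter-Glo is added and luminescence read after 10 min.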
NPR1 antag = antagonists of human natriuretic peptide receptor Npr1. 1.6% of 76,000 active. Potency, µM (highest dose often 46.3 µM), for inactives: at the top dose activity change, negative = inhibition, actives largely listed as inhibitors. HEK293 hNpr1 GloSensor cGMP, ANP-stimulated luminescence. P16066; calls by dose curve; also: % is scaled to controls: 0 for no effect and ±100 for the full control effect; nearly all actives have a fitted effect of over 60% in size
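Compound pre-incubated 30 min at room temperature on GloSensor-loaded HEK293 cells stably carrying hNpr1 and the pGS-40F cGMP biosensor. Stimulation uses hNppA at 0.1 nM final; luminescence is taken at baseline and 20 min post-agonist.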
FLuc SDR no ATP = binders stabilizing firefly luciferase, without ATP | 7.8% of 1,300 active | Potency, µM (series often up to 32.7 µM), for inactives: top-dose activation (signal gain), hits mostly activators | Purified FLuc-C-HiBiT, Nano-Glo HiBiT luminescence, no ATP | shares compounds with FLuc inh-1; also: nearly all actives have a fitted effect of over 55% in size
FLuc SDR ATP = stabilizes firefly luciferase with ATP present; purified FLuc-C-HiBiT + ATP, HiBiT complementation luminescence; Potency, µM (titrated, usually from 32.7 µM), for inactives: top-dose activation (gain of signal), actives largely listed as activators; 8.7% of 1,300 active; shares compounds with FLuc inh-1;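 also: signal reports ligand binding via conformational change of the enzyme rather than luciferase catalysis; % of control where 0% means no effect; nearly all actives have a fitted effect of over 55% in size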
FLuc inh-2 = firefly luciferase enzyme inhibition | shares compounds with FLuc inh-1 | purified FLuc-C-HiBiT enzyme, luciferin luminescence | Potency, µM (highest dose often 32.7 µM), for inactives: top-dose activity change, negative = inhibition, usual class: inhibitors | 42% of 1,300 active; also: % is scaled to controls: 0 for no effect and ±100 for the full control effect; nearly all actives have a fitted effect of over 70% in size
* marks the source's active call; other numbers are inactive results; [ ] = another dose, or the depositor's remark. Unless noted, calls follow the shape of the dose curve; as a rule, active = well fitted curve in the direction sought with a large enough effect; inconclusive = small, poorly fitted or top-dose-only effect, or another doubt; inactive = no such curve, though single readings can be large; an effect the other way counts as inactive or inconclusive. Potency is read from the fitted curve at half-maximal effect.

Screening COCCN1Cc2ccc(NCc3ccccc3)nc2C(C)(C(=O)NC2CCOCC2)C1 (centres undefined) returned HEK293 tox inconclusive, GPT2 inh inconclusive, FLuc inh-1 inactive, 3T3 cytotox inconclusive and NPR1 antag 1%[70.6 µM].
For COc1cccc(-c2ccc(C(=O)N3CCC(C(=O)NCc4ccc(F)cc4)CC3)cc2)c1 the results were HEK293 tox inconclusive, GPT2 inh inactive and 3T3 cytotox inconclusive.
COc1ccc(CNC(=O)C[C@@H]2C[C@@H](C(C)C)[C@H](CNC(=O)c3cccnc3)C=C2C)cc1 was read as HEK293 tox inconclusive, GPT2 inh -9%, FLuc inh-1 14µM*, 3T3 cytotox inconclusive, NPR1 antag -13%, FLuc SDR no ATP 11%, FLuc SDR ATP 10% and FLuc inh-2 7%.
Screening CN(C)c1cccc(C(=O)NC2CCN(c3cc(-c4ccccc4)[nH]n3)C2)c1 (centres undefined) returned HEK293 tox inconclusive, GPT2 inh inconclusive, FLuc inh-1 7.1µM*, 3T3 cytotox inconclusive, NPR1 antag -26%, FLuc SDR no ATP 13%, FLuc SDR ATP 7.9µM* and FLuc inh-2 7µM*.
For O=C(NC1CCCC1)NC1CCN(Cc2cccc(-c3cccs3)c2)CC1 the results were HEK293 tox inconclusive, GPT2 inh inactive and 3T3 cytotox -34%.
COCCN1CCC2(C1)CN(C)c1ccc(C(=O)Nc3ccn(C)n3)cc12 (centres undefined) was read as FLuc SDR no ATP inconclusive, FLuc SDR ATP inconclusive and FLuc inh-2 10µM*.
Cc1noc(-c2cccn3c(CNC(=O)c4ccccc4)nnc23)n1 was read as HEK293 tox -5%, GPT2 inh inactive, FLuc inh-1 inactive, 3T3 cytotox -25% and NPR1 antag -17%.
COc1ccc(CN2CC(COc3ccccc3)C3(C2)CN(c2ccccc2)C3)cc1O (centres undefined) was read as HEK293 tox 28µM*, GPT2 inh 4%[88.5 µM], FLuc inh-1 inactive, 3T3 cytotox inconclusive, NPR1 antag -18%[70.6 µM], FLuc SDR no ATP 12%[49.3 µM], FLuc SDR ATP 7%[49.3 µM] and FLuc inh-2 -16%[49.3 µM].
`COc1ccccc1-c1cc2[nH]ccc2c(C(=O)NCc2c(C)cc(C)[nH]c2=O)n1` gave HEK293 tox inconclusive, GPT2 inh inconclusive, FLuc inh-1 inactive, 3T3 cytotox inconclusive and NPR1 antag -4%[70.6 µM].
Screening OCCc1ccc(Nc2cnc3ccc(N4CCOCC4)nn23)cc1 returned HEK293 tox -20%[172 µM], GPT2 inh -11%[88.5 µM], FLuc inh-1 inactive, 3T3 cytotox inconclusive and NPR1 antag 4%[70.6 µM].
`CCc1nc2c(c(-c3ccc(O)cc3)n1)CCN(C(=O)c1cccc(Cl)c1)CC2` gave HEK293 tox inconclusive, GPT2 inh inactive and 3T3 cytotox inconclusive.
For CCCN1C(=O)c2ccc(-c3nc4ccccc4s3)cc2C1=O the results were FLuc SDR no ATP inconclusive, FLuc SDR ATP 18% and FLuc inh-2 2µM*.
Screening COc1ccc(NC(=O)C2CCN(C(=O)c3ncn4c3COC(c3ccccc3)C4)CC2)cc1 (centres undefined) returned HEK293 tox 8%, GPT2 inh inactive, FLuc inh-1 8.9µM*, 3T3 cytotox inactive, NPR1 antag 1%, FLuc SDR no ATP 11%, FLuc SDR ATP inconclusive and FLuc inh-2 inconclusive.
O=C(Nc1ccccc1C(=O)O)c1ccccc1 was read as FLuc SDR no ATP 18%, FLuc SDR ATP 10% and FLuc inh-2 inconclusive.
`CN(C)c1cccc(C(=O)Nc2ccc(-c3nc4ccccc4s3)cc2)c1` gave FLuc SDR no ATP 30%, FLuc SDR ATP inconclusive and FLuc inh-2 inconclusive.
Screening COc1cccc(C(=O)N2CCC(n3cc(-c4nc(-c5ccccc5)no4)nn3)CC2)c1 returned HEK293 tox 45µM*, GPT2 inh 3%, FLuc inh-1 inconclusive, 3T3 cytotox inconclusive and NPR1 antag inconclusive.
Screening O=C(NC1CCN(C(=O)c2ccc(-c3cccs3)cc2)CC1)c1ccccc1Cl returned HEK293 tox inconclusive, GPT2 inh -5% and 3T3 cytotox inconclusive.
`O=C(NCC1CN(C(=O)C2CCCCC2)CC12CCOCC2)N1CCCC1` (centres undefined) gave HEK293 tox -23%, GPT2 inh inactive and 3T3 cytotox inconclusive.
c1ccc(CNc2cc(-c3cc(N4CCCCC4)ncn3)c3cc[nH]c3n2)nc1 was read as HEK293 tox inconclusive, GPT2 inh 4%, FLuc inh-1 7.9µM*, 3T3 cytotox inconclusive, NPR1 antag -2%, FLuc SDR no ATP 24%, FLuc SDR ATP 12% and FLuc inh-2 9.9µM*.
For COc1ccc(CNC(=O)C2CN(C3CCCCC3)C(=O)N2)cc1 (centres undefined) the results were HEK293 tox 5%[172 µM], GPT2 inh 4%[88.5 µM] and 3T3 cytotox -7%[138 µM].
`Cc1ccc(-c2cccc(CN3CCCC(NC(=O)C(C)(C)C)C3)c2)cc1Cl` (centres undefined) gave HEK293 tox inconclusive and 3T3 cytotox -26%.
`CCc1ccc2oc(-c3cccc(NC(=O)c4cc5ccccc5o4)c3)nc2c1` gave FLuc SDR no ATP 21%, FLuc SDR ATP 18% and FLuc inh-2 inconclusive.
For O=C1Nc2ccc(-c3ccccc3F)cc2C(=O)N2CCN(C(=O)NC3CCCCC3)C[C@H]12 the results were HEK293 tox inconclusive, GPT2 inh -9%, FLuc inh-1 inactive, 3T3 cytotox inconclusive and NPR1 antag -8%.
